Active and inactive are the calls of the source. The calls were made as follows: active = hit-call score of the fitted dose curve at least 0.9, where 1 is the maximum; inactive = score below 0.9.

This passage reports AC50 and outcome results from PubChem BioAssay (EPA / NIEHS).

Read-out in the test: Intercellular Adhesion Molecule 1 (ICAM1), ICAM1 (gene 3383)
The test can be described thus: BSK_KF3CT_ICAM1: BioMAP Diversity Plus: KF3CT Assay for Intercellular Adhesion Molecule 1 (ICAM1) Biomarker Activity (AID 2283067). Particulars: primary human keratinocytes with fibroblasts; actives raise or lower the signal. As for the experimental part:
BSK_KF3CT is a cell-based, multiplexed-readout assay that uses keratinocytes and foreskin fibroblasts, a human skin primary cell co-culture, with measurements taken at 24 hours after chemical dosing in a 96-well plate.BSK_KF3CT_ICAM1 is an assay component measured in the BSK_KF3CT assay. It measures ICAM-1 antibody related to regulation of gene expression using ELISA technology.Data from the assay component BSK_KF3CT_ICAM1 was analyzed into 1 assay endpoint. This assay endpoint, BSK_KF3CT_ICAM1, was analyzed with bidirectional fitting relative to DMSO as the negative control and baseline of activity. Using a type of binding reporter, gain or loss-of-signal activity can be used to understand changes in the signaling as they relate to the gene ICAM1. Furthermore, this assay endpoint can be referred to as a primary readout, because this assay has produced multiple assay endpoints where this one serves a signaling function. To generalize the intended target to other relatable targets, this assay endpoint is annotated to the cell adhesion molecules intended target family, where the subfamily is Immunoglobulin CAM.
The levels of cell surface (or secreted, indicated by the prefix "s") biomarker endpoints were measured by ELISA. Overt cytotoxicity to cells in confluent adherent cultures (all systems other than the BT system) was assessed by measuring total protein levels using sulforhodamine B (SRB) staining in parallel cultures at the time of biomarker measurements, indicated as SRB endpoints. For proliferation assays for adherent cell types, individual cell types are cultured at sub-confluence and relative cell numbers quantified by SRB staining at time points optimized for each system (48 h: 3C and CASM3C systems; 72 h: BT and HDF3CGF systems; 96 h: SAg system). SRB was performed by staining cells with 0.1% SRB after fixation with 10% TCA and reading wells at 560 nm.Viability and proliferation of PBMC (T cells) was quantified by Alamar Blue reduction for the SAg and BT systems. For PBMC viability (referred to as PBMC Cytotoxicity within the assay endpoint names), cells were plated (75,000/well in a 96-well plate) and then chemical samples added for 1 h before addition of activators, SEB and TSST-1 (20 ng/mL final concentration each). Cells were incubated for 90 h. Then, Alamar Blue (20 uL/well) (Invitrogen, Cat DAL1100) was added for 6 h, and the plates were read with a fluorescence microplate reader at 546/580 nm (excitation/emission). For PBMC proliferation, cells were plated and activated as above but incubated for only 16 h prior to addition of Alamar Blue. Plates were read after 6 h.
For the molecule `O=S1(=O)CC(Cl)(Cl)C(Cl)(Cl)C1`, the half-maximal activity concentration (AC50) (in general, the midpoint of the concentration-response curve, whichever way the signal moves) is 1.4 µM (active).
Consider `c1ccc(Sc2ccccc2)cc1`, for which the result was inactive.
For the molecule `C=CC(=O)OCC(CO)(COC(=O)C=C)COC(=O)C=C`, the AC50 was 0.682 µM (active).
On to `C=C(F)C(=O)OC(C(F)(F)F)C(F)(F)F`, for which the outcome was inactive.
Consider `O=C(c1ccc(OCCN2CCCCC2)cc1)c1c(-c2ccc(O)cc2)sc2cc(O)ccc12`, for which the half-maximal activity concentration (AC50) was 38 µM (active).
Regarding `O=C1OC2(c3ccc(O)cc3Oc3cc(O)ccc32)c2ccccc21`, the outcome was inactive.
Take `CCCCCCCC1CCCC1=O` (stereo not given): the half-maximal activity concentration (AC50) is 30.6 µM (active).
As for `CCn1cc(C(=O)O)c(=O)c2ccc(C)nc21`, the outcome was inactive.
The same measure, in the same setting: next, `c1ccc2c(c1)-c1ccc3ccc4cccc5cc-2c1c3c45`: “inactive”; `CCCCN(CCO)CCO`: “inactive”.
Consider `C=C(C)C(N)=O`, for which the outcome was inactive.
The same measure, in the same setting: the value for `C[C@]12CC[C@@H]3c4ccc(O)cc4CC[C@H]3[C@@H]1CC[C@@H]2O` was “inactive”; that for `CCCCCCCCCCCCS` was “inactive”.
Same read-out and setting: the value for `CC(C)(C)c1cccc(O)c1` was “inactive”; that for `CCC(=O)OCC=Cc1ccccc1` was “inactive”.
For `C=C1CC/C=C(\C)CC[C@@H]2[C@@H]1CC2(C)C`, the concentration at half-maximal activity (AC50) was 30.3 µM (active).
In the case of `CC(=O)OCC=C(C)CCC=C(C)CCC=C(C)C`, the outcome was inactive.
The same measure, in the same setting: the value for `COC(=O)c1ccc(C(=O)OC)cc1` was “inactive”; that for `CC1(C)[C@H](C=C(Cl)Cl)[C@H]1C(=O)OCc1cccc(Oc2ccccc2)c1` was “inactive”.
Still for that read-out and setting: next, `c1ccc(OCCOc2ccccc2)cc1`: “inactive”.
Still for that read-out and setting: the value for `C=C(C)C(=O)OCCC(F)(F)C(F)(F)C(F)(F)C(F)(F)C(F)(F)C(F)(F)C(F)(F)C(F)(F)F` was “inactive”.
For `NC(=O)c1c(Cl)cccc1Cl`, the outcome was inactive.
Take `CC(=O)CCC=C(C)CCC=C(C)C`: the result was inactive.
Turning to `Nc1ccc(N)c([N+](=O)[O-])c1`, the outcome was inactive.
For `O=C(O)C(F)(F)OC(F)(F)C(F)(F)OC(F)(F)C(F)(F)C(F)(F)C(F)(F)F`, the result was inactive.
On the same count and under the same terms, the value for `CCCO[Si](OCCC)(OCCC)OCCC` was “inactive”.
Still for that read-out and setting: next, `CCCCOCCOCCO`: “inactive”.
Same read-out and setting: the value for `O=S(=O)(O)C(F)(F)C(F)(F)OC(F)(F)C(F)(F)F` was “inactive”.
For the molecule `C#C[C@]1(O)CC[C@H]2[C@@H]3CCc4cc(O)ccc4[C@H]3CC[C@@]21C`, the outcome was inactive.
As to `CCOC(=O)C=Cc1ccccc1`, the result was inactive.
On the same count and under the same terms, next, `CC(C)Cc1ccc(C(C)C(=O)O)cc1` (stereo not given): “inactive”; `OCCN1CCOCC1`: “inactive”.
Same read-out and setting: next, `COc1ccccc1NC(=O)CC(C)=O`: “inactive”.
Same read-out and setting: next, `CCOC(=O)CCCCCCCCC(=O)OCC`: “inactive”.
With `CC(C)(CO)CO`, the result was inactive.
Same read-out and setting: next, `O=C(O)C(F)(F)C(F)(F)C(F)(F)C(F)(F)C(F)(F)C(F)(F)C(F)(F)C(F)F`: “inactive”; `CC(=O)c1ccc(C)cc1`: “inactive”; `CC1=CC(C)C(C=O)C(C)C1` (stereo not given) (tested in a mixture with another compound): “inactive”.
On to `CC(C)CCCC(C)(C)O`, for which the result was inactive.
Turning to `CC=CC(=O)C1=C(C)C=CCC1(C)C`, the result was inactive.
